This passage reports z-score and inhibition results from PubChem BioAssay.

The source made the active and inactive calls. Cut-off read from the data, not from the text of the source, unless noted: active = inhibition above about 80%; inactive = the rest.

Assay [1] can be described thus: galactose survival enhancers in mitochondrial complex I cybrids – cell-based, galactose medium, ATP luminescence, primary screen (AID 1645843;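 active = z-score of at least 1.8 in each of two replicates, scored against plate mean and spread of sample wells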;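 note: positive z means more ATP and so rescue of galactose-driven cybrid death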). The note with it: complex I mutant cybrid cells, 72 h, stronger effect = higher value.
A short description of assay [2]: growth inhibition, single agent or in combination, cell-based, chromothripsis tumors, cisplatin or BGB combos (AID 1671449).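 Note: cells exposed for 96 hours; 0% = vehicle DMSO and 100% = killing by high DMSO.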 The note with it: LFS_MB_P medulloblastoma cells.
Assay [3] can be described thus: growth inhibition, single agent and combos, cell-based, chromothripsis tumors, cisplatin or BGB combos (AID 1671450).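 Note: cells exposed to compound for four days; 0% = vehicle DMSO and 100% = cell killing by high DMSO.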 The note with it: HDN33 neuroblastoma cells, stronger effect = higher value.
A short description of assay [4]: growth inhibition, single agents and combos, ICB984, cell-based, cisplatin or BGB combos, synergistic combos for chromothripsis tumors (AID 1671451; call rule not given here;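 note: cells exposed for 96 hours before readout; 0% = vehicle DMSO and 100% = killing by high DMSO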). The note with it: ICB984 medulloblastoma cells, drug combinations, stronger effect = higher value.
A short description of assay [5]: growth inhibition, single agents and combos, LFS_MB_1R, cell-based, cisplatin or BGB combos, synergistic combos for chromothripsis tumors (AID 1671452).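 Note: cells exposed for 96 hours before readout.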 The conditions noted are these: LFS_MB_1R medulloblastoma cells, stronger effect = higher value.
A short description of assay [6]: growth inhibition, single agents and combos, HTB85, cell-based, BGB or cisplatin IC20 combos, synergistic combos for chromothripsis tumors (AID 1671453).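 Note: cells exposed for 96 hours before readout; 0% = vehicle DMSO and 100% = high DMSO killing control.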 The conditions noted are these: HTB85 osteosarcoma cells, drug combinations, stronger effect = higher value.
Assay [7] is described as follows: growth inhibition, single agents and combos, CRL2098, cell-based, BGB or cisplatin IC20 combos, synergistic combos for chromothripsis tumors (AID 1671454).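 Note: cells exposed for 96 h before readout; 0% = vehicle DMSO and 100% = killing by high DMSO.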 The note with it: CRL2098 osteosarcoma cells, drug combinations, stronger effect = higher value.
Assay [8] in a line: growth inhibition, single agents and combos, HD-MB03, cell-based, BGB or cisplatin IC20 combos, synergistic combos for chromothripsis tumors (AID 1671455; in the data active = inhibition above about 83%;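 note: 0% = vehicle DMSO and 100% = high DMSO as cytotoxic control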). The conditions noted are these: HD-MB03 medulloblastoma cells, stronger effect = higher value.
Assay [9] in a line: growth inhibition, single agents and combos, UWB1.289, cell-based, BGB or cisplatin combos, synergistic combos for chromothripsis tumors (AID 1671456).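 Note: cells exposed to compound for four days; 0% = vehicle DMSO and 100% = killing by high DMSO.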 The conditions noted are these: UWB1.289 ovarian carcinoma cells, stronger effect = higher value.
Assay [10] can be described thus: growth inhibition, single agents and combos, LFS_MB_2R, cell-based, cisplatin combos, synergistic combos for chromothripsis tumors (AID 1671457).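 Note: cells exposed to compound for four days before readout.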 The note with it: LFS_MB_2R medulloblastoma cells, stronger effect = higher value.
A short description of assay [11]: growth inhibition, MDA-MB-436, cell-based, BGB or cisplatin combos, synergistic combos for chromothripsis tumors (AID 1671458; call rule not given here;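 note: cells exposed for 96 hours; 0% = vehicle DMSO and 100% = killing by high DMSO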). The conditions noted are these: MDA-MB-436 breast carcinoma growth inhibition, drug combinations, stronger effect = higher value.
Assay [12] is described as follows: UWB1.289_BRCA1 ovarian cancer growth, cell-based, BGB or cisplatin combinations (AID 1671459). The conditions noted are these: UWB1.289 BRCA1 ovarian carcinoma, drug combinations, stronger effect = higher value.
A short description of assay [13]: drug combination toxicity in non-malignant astrocytes – cell-based, BGB or cisplatin IC20 combos, cytotoxicity control for chromothriptic childhood tumor combination screen (AID 1671460).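 Note: cells exposed to compounds for 96 hours before viability readout; 0% = vehicle and 100% = killing control.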 The note with it: Human astrocytes, viability inhibition, drug combinations, at 0.5 µM, stronger effect = higher value.
A short description of assay [14]: BT084 cell growth, single and combined drugs, ICGC_MB145, cisplatin and BGB IC40 combos (AID 1671461).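 Note: cells exposed to drugs for 96 hours; 0% = vehicle DMSO and 100% = high DMSO full killing control.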 The note with it: BT084 medulloblastoma cells, drug combinations, stronger effect = higher value.
A short description of assay [15]: RCMB18 cell growth, single agent and combined, cisplatin and BGB IC40 combos (AID 1671462).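 Note: cells exposed to compound for four days.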 The note with it: RCMB18 medulloblastoma cells, stronger effect = higher value.
A short description of assay [16]: CRL1545 cell growth, single agent and combined, cisplatin and BGB IC20 combos (AID 1671464).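 Note: cells exposed to compound for 96 hours before readout; 0% = vehicle DMSO and 100% = high DMSO killing control.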 The note with it: CRL1545 osteosarcoma cells, stronger effect = higher value.
Where [17] appears, read: measured here: combination with BGB IC40, at 0.05 µM.
[18] abbreviates: measured here: with BGB IC20 combination, at 0.5 µM.
The mark [19] stands for this setting: measured here: with cisplatin IC20 combination, at 0.5 µM.
[20] abbreviates: measured here: combination with cisplatin, at 0.5 µM.
Setting [21] is: measured here: combination with cisplatin, at 5 µM.

With `CC(C)CCC(=O)N1CCCCC1CCc1ccc(O)cc1` (stereo not given), the z-score in assay [1] is -0.375 (inactive).

Turning to `CCCC(NC(=O)c1ccc(C#N)cc1)c1ccccc1` (stereo not given), in assay [1], the z-score was -0.32 (inactive).

As to `COc1nc(N)nc2c1ncn2[C@@H]1O[C@H](CO)[C@@H](O)[C@H]1O`, the inhibition – broadly, the relative decrease from the control value, in per cent – in assay [2] (at 0.5 µM, stronger effect = higher value) was 4.72% (inactive); in assay [2] (measured here: combination with BGB IC20, at 0.005 µM) it was 15.5%; in assay [2] (measured here: combination with BGB IC40, at 0.005 µM), 9.31%; in [2] (setting [17]), -38.6%; in [2] (measured here: combination with cisplatin, at 0.5 µM, stronger effect = higher value) it was 58.9%; in assay [2] (measured here: combination with cisplatin, at 5 µM, stronger effect = higher value), 5.54%. For the same compound, the inhibition in [3] (BGB combo, at 5 µM) was -39.7%; in [3] (at 0.5 µM), -10.9% (inactive); in assay [3] (cisplatin combo, at 5 µM), -30.3%; in [3] (setting [18]) it was -0.293%; in assay [3] (setting [19]), -13.5%; in assay [3] (single agent, at 5 µM), -2.81%. Further, the inhibition in [4] (BGB IC20 combo, at 0.005 µM) was -28.6%; in [4] (BGB IC40 combo, at 0.005 µM), -6.48%; in assay [4] (BGB IC40 combo, at 0.05 µM), -21%; in assay [4] (at 0.5 µM), -21.1% (inactive); in assay [4] (cisplatin combo, at 0.05 µM), -25.3%; in [4] (cisplatin combo, at 0.5 µM), -22.6%. Besides, the inhibition was -28.5% in assay [4] (cisplatin combo, at 5 µM); -19.6% in [4] (measured here: 5 uM single agent, at 5 µM); -13.7% (inactive) in assay [5] (at 0.5 µM); -35.3% in assay [5] (setting [17]); -34.3% in assay [5] (setting [20]); -13.1% in assay [5] (setting [21]). For the same compound, the inhibition in assay [6] (at 0.5 µM) was -19.2% (inactive); in [6] (measured here: with BGB IC20, at 0.5 µM) it was -19.6%; in [6] (measured here: with BGB IC20, at 5 µM), -25.8%; in [6] (measured here: with cisplatin IC20, at 0.5 µM), -42.1%; in assay [6] (measured here: with cisplatin IC20, at 5 µM), -37.2%; in assay [6] (single agent, at 5 µM), -10.5%. For the same compound, the inhibition in assay [7] (at 0.5 µM) is -31.4% (inactive); in assay [7] (measured here: combination with BGB at IC20, at 0.5 µM), -18.4%; in assay [7] (measured here: combination with cisplatin at IC20, at 0.5 µM), -84.8%; in assay [8] (at 0.5 µM), -9.1% (inactive); in assay [8] (measured here: combo with BGB at IC20, at 0.5 µM), -11%; in [8] (measured here: combo with cisplatin at IC20, at 0.5 µM), -9.78%. Moreover, the inhibition was -10.1% (inactive) in [9] (at 0.5 µM); -8.96% in assay [9] (measured here: inhibition with BGB combination, at 0.05 µM); -25.3% in assay [9] (measured here: inhibition with cisplatin combination, at 0.05 µM); -9.84% (inactive) in assay [10] (at 0.5 µM); -1.3% in assay [10] (setting [20]); 9.04% in assay [10] (setting [21]). The inhibition in assay [11] (at 0.5 µM) is -1.85% (inactive); in assay [11] (measured here: BGB combination, at 0.5 µM), 1.63%; in [11] (measured here: BGB combination, at 5 µM), -10.7%; in [11] (measured here: cisplatin combination, at 0.5 µM), -1.11%; in assay [11] (measured here: cisplatin combination, at 5 µM), -9.18%; in assay [12] (BGB combination, concentration series, at 5 µM), -2.42%. Besides, the inhibition was -5.52% (inactive) in assay [12] (at 0.5 µM); 1.78% in [12] (cisplatin combination, concentration series, at 5 µM); -6.61% (inactive) in assay [13]; -1.7% in assay [13] (measured here: combo with BGB IC20); -14.9% in [13] (measured here: combo with cisplatin IC20); 7.93% (inactive) in assay [14] (at 0.5 µM). The inhibition in [14] (cisplatin combination, at 0.5 µM) is -30.4%; in [14] (cisplatin combination, at 5 µM) it was 16.2%; in assay [14] (measured here: BGB IC40 combination 0.05 uM, at 0.05 µM), 42.2%; in [14] (single agent, at 5 µM), -18%; in [15] (at 0.5 µM) it was -13.9% (inactive); in assay [15] (cisplatin combo, at 5 µM), -23.5%. The inhibition is -4.14% in assay [15] (measured here: BGB IC40 combination, at 0.05 µM); -19% in assay [15] (setting [20]); 15.2% in assay [15] (single agent, at 5 µM); -24.6% (inactive) in assay [16] (at 0.5 µM); -20.2% in assay [16] (setting [18]); -28.8% in assay [16] (setting [19]). For the same compound, the inhibition is -9.67% in [16] (single agent, at 0.05 µM) and -66.7% in [16] (single agent, at 5 µM).
